Experimental data as given in PubChem BioAssay (NCI).
Where “and” joins values, the source holds several entries; their conditions need not be identical. Equal values may be shown once. This is part of a sample that, as a whole, favours compounds with a hit. Of some 83,000 tested, about 20% had one in any assay.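 Results are percent growth after 48 hours of single-concentration exposure. 100 means growth as in untreated cells, lower positive values show inhibition; negative values down to -100 show cell death.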 Calls of active or inactive are those of the source. The calls were made as follows: active = growth percent below 10; inactive = the rest.

What was measured:
Experiment in all cases: NCI-60 one-dose screen, 48 h (100 = growth as untreated, 0 = no growth, -100 = all killed)
Details in all cases: 10 µM unless noted
[1] = tested on: HCT-15 colon
[2] = tested on: HT29 colon
[3] = tested on: SNB-75 CNS
[4] = tested on: SNB-19 CNS
[5] = tested on: U251 CNS
[6] = tested on: PC-3 prostate
[7] = tested on: SK-MEL-5 melanoma
[8] = tested on: UACC-62 melanoma
[9] = tested on: LOX IMVI melanoma
[10] = tested on: SK-MEL-28 melanoma

Measured: growth

CCN(CC)C(=S)SSC(=S)N(CC)CC
inactive: [1] 81.4% and 109% | [2] 68.5% and 94.4% | [3] 72.6% and 93.2% | [4] 85.4% and 97% | [5] 58.5% and 100% | [6] 68.5% and 108% | [7] 40.2% and 110% | [8] 69.6% and 105% | [9] 53% and 98.4% | [10] 61.5% and 106%

CC(C)CNC(=O)c1ccccc1C(=O)NC1(C(=O)NCC(C)C)CCCC1
inactive: [1] 103% and 106% | [2] 105% and 104% | [3] 87.9% and 94.6% | [4] 105% and 108% | [5] 109% and 105% | [6] 97.9% and 96.3% | [7] 106% and 115% | [8] 103% and 107% | [9] 90.4% and 101% | [10] 117% and 115%

CN(C)CCCNC1=C(Cl)C(=O)c2ccccc2C1=O
53.1% (inactive) and -9.85% (active): [4]
active: [1] -62.2% and -49.3% | [2] -26% and -31.7% | [5] -63% and -94.2% | [7] -94.2% and -100% | [9] -43.5%
28.6% (inactive) and -13.8% (active): [8]
inactive: [3] 64.1% and 47.8% | [6] 56.8% and 53.6% | [10] 83.2% and 83.7%

Cc1cccc(/C=C\C(=O)c2ccc(Cl)cc2)c1
inactive: [1] 89.5% and 96.6% | [2] 84.1% and 90.9% | [3] 98.9% and 115% | [4] 91.6% and 101% | [5] 80.3% and 98.9% | [6] 89.6% and 83.7% | [7] 108% and 94.8% | [8] 96.8% and 103% | [9] 89.2% and 91.6% | [10] 106% and 111%

CNc1ccc2nc3ccc(=[N+](C)C)cc-3sc2c1
active: [3] -53.5% | [4] 1.89% and -5.26% | [5] -48.5% and -15.5% | [6] 1.57% and 1.01% | [7] -97% and -61.1% | [8] 4.52% and -3.38% | [9] -57.5% and -44.1%
9.87% (active) and 38.1% (inactive): [2]
17.2% (inactive) and 9.61% (active): [1]
-31.3% (active) and 27.9% (inactive): [10]

Clc1ccc(SSc2ccc(Cl)cc2)cc1
97.6% (inactive) and 7.12% (active): [9]
inactive: [1] 98.8% and 92.4% | [2] 98.1% and 98.2% | [3] 74.4% and 67% | [4] 93.7% and 89.2% | [5] 93.4% and 61% | [6] 87.3% and 46.5% | [7] 105% and 73.3% | [8] 96.9% and 95.8% | [10] 96.9% and 103%

CCN(CC)CCc1nc(-c2ccccc2)no1
inactive: [1] 78.8% and 111% | [2] 64.3% and 93.3% | [3] 82.1% and 72.2% | [4] 89.7% and 94.2% | [5] 52.7% and 99.4% | [6] 81.3% and 96.7% | [7] 84.6% and 116% | [8] 77% and 95.9% | [9] 63.9% and 94.6% | [10] 89.5% and 106%

O=[N+]([O-])c1ccccc1/C=N\Nc1ccccc1
inactive: [1] 42.5% and 60.2% | [2] 102% and 111% | [3] 71.4% and 96% | [4] 96.2% and 102% | [5] 84.7% and 90% | [6] 63% and 56.5% | [7] 90.3% and 88.6% | [8] 18.7% and 19.9% | [9] 71.7% and 53.4% | [10] 115% and 117%

NC(=S)N/N=C(\c1ccc(Br)cc1)C1CC1
inactive: [1] 81.8% and 82.9% | [2] 68.4% | [3] 87.1% and 76.7% | [4] 108% | [5] 93.2% | [6] 84.1% and 61.5% | [7] 100% and 95.9% | [9] 86.2%

O=C1c2c(O)cc(O)cc2OC(c2ccc(O)c(O)c2)C1O (stereo unspecified)
inactive: [1] 108% | [2] 110% | [3] 96.1% | [4] 101% | [5] 102% | [6] 96.4% | [7] 104% | [8] 106% | [10] 108%

O=C(CCc1ccc(O)cc1)N/N=C/c1cc(Br)ccc1O
inactive: [1] 28.7% | [2] 98.4% | [3] 79.4% | [4] 69.6% | [5] 49.2% | [6] 38.8% | [7] 45.3% | [8] 37.7% | [9] 21.1% | [10] 69.5%

CN1CCN(c2ccc3nc(-c4c(N)c5c(F)cccc5[nH]c4=O)[nH]c3c2)CC1
-66.4% (active) and 16.4% (inactive): [9]
inactive: [1] 30.7% and 18.7% | [3] 35.3% and 28.4% | [4] 53.9% and 61.5% | [5] 34.9% and 33.5% | [6] 27.2% and 38.4% | [7] 11.2% and 36.3% | [8] 46.5% and 41%
1.59% (active) and 10.3% (inactive): [2]
active: [10] -5.34%

Nc1ccc2[nH]c(-c3ccccc3)cc(=O)c2c1
inactive: [1] 73.7% | [2] 78.7% | [3] 82.4% | [4] 88.7% | [5] 72.9% | [6] 74.1% | [7] 58.2% | [8] 77.6% | [10] 86.5%

Oc1ccccc1/C=N\NC(=S)N/N=C/c1ccccc1O
inactive: [1] 19.1% and 22.4% | [2] 39.1% and 54.6% | [3] 77% and 90.1% | [4] 51.1% and 44.6% | [5] 41% and 24.2% | [6] 35% | [9] 28.4% and 25.3% | [10] 53.6% and 58.8%
20.4% (inactive) and -5.16% (active): [8]
35.7% (inactive) and -37% (active): [7]

O=C(O)C1C2C=CC(C2)C1C(=O)O (stereo unspecified)
inactive: [1] 106% and 101% | [2] 94.3% and 14.4% and 104% | [3] 102% and 61.9% and 89% | [4] 99.2% and 51.6% and 113% | [5] 105% and 19.7% and 98.8% | [6] 93.6% and 17.4% and 98.1% | [7] 103% and 23.6% and 98.5% | [8] 89.8% and 26.8% and 104% | [9] 109% and 16.9% and 104% | [10] 105% and 49.8% and 109%

Nc1ncnc2c1ncn2C1CC(O)C(CO)O1 (stereo unspecified)
inactive: [1] 107% and 111% | [2] 109% and 115% | [3] 89.7% and 92.9% | [4] 107% and 103% | [5] 102% and 100% | [6] 110% and 102% | [7] 115% and 108% | [8] 104% and 105% | [9] 103% and 105% | [10] 123% and 115%

CCN(CC)CCCC(C)N(Cc1ccccc1)CC(O)c1ccc(Cl)cc1 (stereo unspecified)
inactive: [1] 101% and 97.9% | [2] 108% and 92.5% | [3] 109% and 90.6% | [4] 109% and 107% | [5] 105% and 102% | [6] 87.7% and 93.2% | [7] 100% and 105% | [8] 95.8% and 106% | [9] 99.7% and 97.5% | [10] 109% and 106%
